{
  "source": "PubChem BioAssay (NCI)",
  "note": "About 83,000 compounds went through this panel and 20% of them were active in at least one assay; those are over-represented in the sample as a whole.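 96-well plates, one dose, 48 hours. Percent growth reported; active if below 10.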 Values without a mark were called inactive. The source made the active and inactive calls.",
  "data": [
    {"test_system": "A549/ATCC NSCLC", "experiment": "NCI-60 one-dose screen, 48 h (100 = growth as untreated, 0 = no growth, -100 = all killed)", "settings": "10 µM", "values": [
      {"smiles": "C=C1CCC2C3(C)COC(c4cc(F)cc(F)c4)OC3CCC2(C)C1C/C=C1/C(=O)OCC1O", "note": "(stereo not given)", "growth": "4.7% (active)"},
      {"smiles": "Cc1cc(C(F)(F)F)ccc1C(=O)Nc1sc2c(c1C#N)CCC(=O)C2", "growth": "30%"},
      {"smiles": "N#Cc1c(Cl)nc(SCc2ccc(F)cc2)nc1-c1ccc(F)cc1", "growth": "91.6%"}
    ]},
    {"test_system": "786-0 renal", "experiment": "NCI-60 one-dose screen, 48 h (100 = growth as untreated, 0 = no growth, -100 = all killed)", "settings": "10 µM", "values": [
      {"smiles": "COc1ccc(N2N=C(c3ccc4c(c3)OCCO4)CC2c2cccc(NC(=O)CCCNS(=O)(=O)c3ccc(F)cc3)c2)cc1", "note": "(stereo not given)", "growth": "66.6%"},
      {"smiles": "COc1cc(/C=N/NC(=O)c2ccc3nc(-c4ccc(Cl)cc4)[nH]c3c2)cc(OC)c1OC", "growth": "-4.1% (active)"},
      {"smiles": "O=C(N=Nc1c(O)[nH]c2ccc(Br)cc12)c1ccc2nc(-c3ccccc3)[nH]c2c1", "growth": "-92.9% (active)"},
      {"smiles": "COc1ccccc1[C@H]1C(C(=O)c2ccc(Cl)cc2)C2(N[C@@H]1c1ccccc1)C(=O)Nc1ccc(Cl)cc12", "note": "(stereo not given in full)", "growth": "8.8% (active)"},
      {"smiles": "O=c1cc(-c2ccccc2)oc2cc(OCCCNCc3ccccc3)cc(O)c12", "growth": "-48% (active)"},
      {"smiles": "O=C1Nc2cc(-c3ccc(NC(=O)c4cccs4)cc3)ccc2/C1=C/c1ccc[nH]1", "growth": "98.5%"},
      {"smiles": "O=C(c1ccc(O)cc1)C1[C@H](c2ccc(Br)cc2)[C@@H](c2ccccc2)NC12C(=O)Nc1ccccc12", "note": "(stereo not given in full)", "growth": "16.3%"},
      {"smiles": "C=C1CCC2C3(C)COC(c4ccccc4F)OC3CCC2(C)C1C/C=C1/C(=O)OCC1O", "note": "(stereo not given)", "growth": "-86.8% (active)"},
      {"smiles": "C=C1CCC2C3(C)COC(c4c(F)cccc4F)OC3CCC2(C)C1C/C=C1/C(=O)OCC1O", "note": "(stereo not given)", "growth": "-77.6% (active)"},
      {"smiles": "COc1cccc(/C=C2\\N=C(C)N(CCc3ccc(S(N)(=O)=O)cc3)C2=O)c1", "growth": "90.4%"},
      {"smiles": "C=C1CCC2C3(C)COC(c4cccc(F)c4)OC3CCC2(C)C1CC(O)C1=CCOC1=O", "note": "(stereo not given)", "growth": "41.1%"},
      {"smiles": "Cn1cc(-c2cc(N)n3nc(-c4c[nH]c5ccc(Br)cc45)cc3n2)c2cccnc21", "growth": "-80.2% (active)"},
      {"smiles": "C=C1CCC2C3(C)COC(c4c(F)cccc4F)OC3CCC2(C)C1CC(O)C1=CCOC1=O", "note": "(stereo not given)", "growth": "19.1%"},
      {"smiles": "Brc1ccc(/C=C/c2n(Cc3ccc4ccccc4c3)c3ccccc3[n+]2Cc2ccc3ccccc3c2)cc1", "growth": "-95.5% (active)"},
      {"smiles": "O=C(Nc1ccc(I)cc1)Nc1nc2ccc([N+](=O)[O-])cc2s1", "growth": "-100% (active)"},
      {"smiles": "O=C(N/N=C/c1ccc(B(O)O)o1)c1[nH]c2ccc(Br)cc2c1-c1ccccc1", "growth": "41.6%"},
      {"smiles": "CONC[C@]1(C)C=C2C(=O)[C@](C)(O)C3(CC3)C(C)=C2[C@H]1O", "growth": "5.71% (active)"},
      {"smiles": "O=C(Nc1cccc(-c2cn(-c3ccc4oc(=O)ccc4c3)nn2)c1)Nc1cc(C(F)(F)F)cc(C(F)(F)F)c1", "growth": "29.3%"},
      {"smiles": "CCCCCCCCCCCCCCCCCCCC(=O)NCCc1c[nH]c2ccc(OC(=O)CCCC(=O)OCCOOCCOOCCOOCCOOCCOOCCOOCCOOCCOOCCOOCCOOCCOOCCOC)cc12", "growth": "83.9%"},
      {"smiles": "COc1ccc(/C(C)=N/N=C2C(=O)N(C)c3ccc(Br)cc32)cc1S(N)(=O)=O", "growth": "71.4%"},
      {"smiles": "N#Cc1c(NC(=O)c2ccc(C(F)(F)F)cc2C(F)(F)F)sc2c1CCC(=O)C2", "growth": "4.38% (active)"},
      {"smiles": "CNCc1cccc2c1OCCCCCC[C@@](C)(O)CC1(CC1)S(=O)(=O)c1ccc(cc1)-c1cnc(N)c(n1)C(=O)N2", "growth": "-82.9% (active)"},
      {"smiles": "COc1cc(OC(F)(F)F)ccc1C(=O)Nc1sc2c(c1C#N)CCC(=O)C2", "growth": "97.5%"},
      {"smiles": "Nc1n[nH]c2cccc(C#Cc3cccc(NC(=O)Nc4cc(C(F)(F)F)cc(C(F)(F)F)c4)c3)c12", "growth": "-20.3% (active)"},
      {"smiles": "N#Cc1c(-c2ccc(F)cc2)nc(SCc2ccc([N+](=O)[O-])cc2)nc1N1CCOCC1", "growth": "30.2%"},
      {"smiles": "CC1=N/C(=C\\c2ccc(N(C)C)cc2)C(=O)N1CCc1ccc(S(N)(=O)=O)cc1", "growth": "101%"},
      {"smiles": "CN(CCF)c1ccc(/C=C/C(=O)c2ccc(N)cc2O)cc1", "growth": "90.5%"},
      {"smiles": "O=C(c1ccc(Cl)cc1)C1[C@H](c2ccccc2Br)[C@@H](c2ccccc2)NC12C(=O)Nc1ccccc12", "note": "(stereo not given in full)", "growth": "16.3%"},
      {"smiles": "O=C(Nc1cc(Cl)cc(Cl)c1)Nc1cc(Cl)cc(Cl)c1", "growth": "-1.4% (active)"},
      {"smiles": "O=C(c1ccc(O)cc1)C1[C@H](c2ccc(Br)cc2)[C@@H](c2ccccc2)NC12C(=O)Nc1ccc(Br)cc12", "note": "(stereo not given in full)", "growth": "-5.43% (active)"},
      {"smiles": "COc1ccccc1[C@H]1C(C(=O)c2ccc(O)cc2)C2(N[C@@H]1c1ccccc1)C(=O)Nc1ccc(Br)cc12", "note": "(stereo not given in full)", "growth": "26.9%"},
      {"smiles": "CN1CCN(c2ccc(C(=O)/C=C/c3ccc(C#N)cc3)cc2)CC1", "growth": "73.5%"},
      {"smiles": "CC(C)(C)Nc1nc2cc(Cl)c(Cl)cc2nc1S(C)(=O)=O", "growth": "44%"},
      {"smiles": "COc1cc(/C=C/C(=O)c2cc(OC)c(OC)c(OC)c2)ccc1Oc1nc(Nc2ccc(F)cc2)nc(N(C)C)n1", "growth": "-94.1% (active)"},
      {"smiles": "C=C1CCC2C3(C)COC(c4cc(F)cc(F)c4)OC3CCC2(C)C1C/C=C1/C(=O)OCC1O", "note": "(stereo not given)", "growth": "-90.5% (active)"},
      {"smiles": "Cc1cc(C(F)(F)F)ccc1C(=O)Nc1sc2c(c1C#N)CCC(=O)C2", "growth": "12.7%"},
      {"smiles": "N#Cc1c(Cl)nc(SCc2ccc(F)cc2)nc1-c1ccc(F)cc1", "growth": "95.4%"}
    ]}
  ]
}
